Hsp90 inh – displaces geldanamycin probe from tumor Hsp90 | NCI-N417 lysate Hsp90, Cy3B-geldanamycin FP displacement | inhibition, % at 30 µM | 0.35% of 64,000 active | AID 429;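 active means inhibition above 50%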;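 further: 0% = tracer plus lysate wells and 100% = tracer alone without lysate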
CatB mix inh – human cathepsin B inhibition by mixtures; P07858; Purified cathepsin B, AMC dipeptide fluorescence, compound mixtures; inhibition, %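 (ten-compound pools at 5 µM per compound and 50 µM total)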; 0.06% of 62,000 active; AID 488; in the data active means inhibition above about 22%, passing the limit was not always enough; inconclusive means no clear call, values can overlap the other calls;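 further: 0% = enzyme without compound and 100% = no enzyme blank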
CatL inh – inhibitors of human cathepsin L; P07711; purified cathepsin L, fluorogenic substrate, fluorescence; inhibition, %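 (tested at 10 µM)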; 0.17% of 58,000 active; AID 460; in the data active means inhibition above about 45%;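 further: 0% = enzyme with no compound and 100% = no enzyme blank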
Target sequence (P07711 114-288 limits assumed): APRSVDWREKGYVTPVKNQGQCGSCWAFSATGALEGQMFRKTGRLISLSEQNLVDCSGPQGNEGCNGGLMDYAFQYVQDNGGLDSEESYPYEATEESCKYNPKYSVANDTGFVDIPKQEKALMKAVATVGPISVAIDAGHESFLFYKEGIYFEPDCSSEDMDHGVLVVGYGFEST
Target sequence (P07711 292-333 limits assumed): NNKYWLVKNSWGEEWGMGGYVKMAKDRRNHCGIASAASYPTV
CatB block – inhibitors of human cathepsin B. purified cathepsin B, fluorogenic substrate, fluorescence. P07858. inhibition, %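 (tested at 10 µM)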. 0.1% of 63,000 active; in the data active means inhibition above about 21%;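 further: 0% = enzyme with no compound and 100% = no enzyme blank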
CatS block – blocks human cathepsin S protease activity; P25774; inhibition, %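 (tested at 5 µM per compound within 10-compound mixtures)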; recombinant cathepsin S, AMC dipeptide fluorescence, pooled mixtures; 0.06% of 62,000 active; in the data active means inhibition above about 32%, passing the limit was not always enough; inconclusive means no clear call, values can overlap the other calls;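 further: 0% = enzyme without compound and 100% = blank without enzyme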
Target sequence (P25774 115-331 limits assumed): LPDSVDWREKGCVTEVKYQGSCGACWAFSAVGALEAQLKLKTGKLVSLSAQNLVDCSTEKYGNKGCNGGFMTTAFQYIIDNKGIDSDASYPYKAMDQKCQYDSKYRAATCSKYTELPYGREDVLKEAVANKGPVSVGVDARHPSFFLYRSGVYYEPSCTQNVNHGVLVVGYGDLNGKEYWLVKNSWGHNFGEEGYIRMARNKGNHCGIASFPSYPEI
* hit, by the source's call; u = inconclusive; x = no result shown; ! = repeats disagree. Hits are enriched below; roughly 0.6% of the tested compounds scored in any of these assays.

SMILES | Hsp90 inh | CatB mix inh | CatL inh | CatB block | CatS block
COc1ccccc1-c1cc(C(F)(F)F)nc(N2CCN(c3ccccc3)CC2)n1 | x | 0 | 105* | 5 | -9
CCOc1ccc(C2=Nn3c(nnc3-c3ccccc3OC)SC2)cc1 | -2 | x | 9 | 2 | x
CCCCCCCCS(=O)(=O)Nc1cc(OC)cc2cccnc12 | 2 | x | x | x | x
CC(=O)Oc1cccc2c1C(=O)c1c(OC(C)=O)cc(C(=O)O)cc1C2=O | 102* | 6 | 19 | 5 | 8
CCn1c(SCC(=O)c2ccc(O)c(O)c2)nnc1-c1ccccc1OC | 67* | 5 | 3 | 10 | 10
O=c1cc(CSc2ccccn2)[nH]c(=O)[nH]1 | -2 | 6 | 12 | 2 | 41*
CN1C(=O)NC(NC(=O)c2ccco2)(C(F)(F)F)C1=O (stereo not given) | 2 | x | -1 | 6 | x
CCOC(=O)C1=C(C)OC(N)=C(C(=O)OCC)C1c1cccnc1 (stereo not given) | 72* | -1 | 13 | 1 | -5
Cn1c(=O)c(=O)n(C)c2cc(S(=O)(=O)N3CCCCCC3)ccc21 | -5 | 46* | -5 | -8 | -5
Nc1nonc1-c1nc2ccccc2[nH]1 | -4 | 52* | 41 | 18 | 2
CCN1CCN(C(=O)c2ccc(NS(=O)(=O)c3ccccc3)cc2)CC1 | -6 | 4 | 8 | 6 | -5
CC(Sc1ccc2nnc(-c3ccc(F)cc3)n2n1)C(=O)O (stereo not given) | 2 | 4 | 54* | 9 | 17
COc1ccccc1-c1cc(C(F)(F)F)nc(N2CCN(c3ccc(F)cc3)CC2)n1 | x | -1 | -5 | 3 | 3
COc1ccc2c(c1)[nH]c1c(C=Cc3ccccc3)nccc12 | -7 | x | x | x | x
CCOC(=O)Cc1csc(NC(=O)CSc2ncnc3c2cnn3-c2ccccc2Cl)n1 | 3 | 6 | -3 | -6 | 1
CC(C)N=c1cc2n(-c3ccc(Cl)cc3)c3ccccc3nc-2cc1Nc1ccc(Cl)cc1 | 98* | 7 | 22 | 10 | 14
Nc1ccc(C(=O)CSCC(NC(=O)CCC(N)C(=O)O)C(=O)NCC(=O)O)cc1 (stereo not given) | -5 | x | x | x | x
CC(=O)Oc1ccc(C(=O)O)cc1OC(C)=O | 48 | 7 | 3 | -3 | 2
CSc1nc(N2CCN(CCO)CC2)c2sc3nc(-c4ccco4)c4c(c3c2n1)CCC4 | x | -5 | 72* | 0 | -1
CC(C)C[C@H](N)c1nnc(S(=O)(=O)Cc2cccc(F)c2)o1 | 0 | 2 | 46* | 6 | 15
CCOC(=O)c1ccc(-c2c(C(=O)OCC)oc3cc(O)c(CC)cc3c2=O)o1 | 2 | 6 | -3 | -1 | -8
CCC(=O)Oc1oc(-c2ccccc2)nc1C=Nc1ccccc1OC | -2 | x | 5 | 26* | x
Cc1nnc2ccc(N3CCN(c4ccccn4)CC3)nn12 | 1 | 6 | x | 51* | 10
COc1ccc(C(=O)C(OC(=O)CNC(=O)c2ccco2)c2ccccc2)cc1 (stereo not given) | -5 | 12 | 68* | 21* | -2
Cn1c(=O)n(C)c2cc(S(=O)(=O)N3CCOCC3)ccc21 | 0 | 6 | 10 | 6 | 13
SMILES | Hsp90 inh | CatB mix inh | CatL inh | CatB block | CatS block
O=C(CSc1nnc(Cc2cc(=O)[nH]c(=O)[nH]2)n1-c1ccccc1)NCC1CCCO1 (stereo not given) | 89* | 3 | -5 | 1 | -8
Cn1c(=O)c2c(-c3ccccc3)n(-n3cnnc3)cc2n(C)c1=O | -3 | 50* | 25 | 59* | -6
Nc1nc(Cl)nc2c1ncn2[C@@H]1O[C@H](CO)[C@H](O)C1O (stereo not given in full) | 6 | x | x | x | x
CSc1nc(N)c2ncn([C@@H]3O[C@H](COP(=O)(O)OP(=O)(O)OP(=O)(O)O)[C@H](O)C3O)c2n1 (stereo not given in full) | 5 | x | x | x | x
CC(C)(C)OC(=O)N[C@@H](Cc1ccccc1)c1nnc(S(=O)(=O)Cc2cccc(F)c2)o1 | 2 | 3 | 31 | 4 | -3
C/C(N)=N\S(=O)(=O)c1ccc(Cl)cc1 | -2 | 5 | 15 | 29* | 4
Nc1cc(OC(=O)c2ccco2)nn1S(=O)(=O)c1ccc(F)cc1 | -3 | 60* | 8 | 61* | -3
Cc1cccn2c(=O)c(C=NCc3ccco3)c(Nc3ccc(Cl)cc3)nc12 | -3 | 3 | 6 | 2 | 6
O=[N+]([O-])c1ccc(CSc2ncnc3c2ncn3[C@@H]2O[C@H](CO)[C@H](O)C2O)cc1 (stereo not given in full) | -1 | x | x | x | x
CC(C)COCC(CN(Cc1ccccc1)c1ccccc1)N1CCCC1 (stereo not given) | 64* | x | x | x | x
COc1ccccc1-c1nnc2n1N=C(c1ccc(O)c(O)c1)CS2 | 65* | x | 19 | 2 | x
O=C(NC1(O)C(=O)c2ccccc2C1=O)c1ccccc1 | 73* | 3 | 0 | 1 | -1
C=CCn1c(NC(=O)c2ccccc2Cl)c(C#N)c2nc3ccccc3nc21 | 61* | 3 | -77 | -2 | 30
Cc1ccc(C(=O)COC(=O)CNC(=O)c2ccco2)cc1 | 2 | 0 | 10 | 6 | 8
COc1cc(NC(C)CCCN)c2ncccc2c1Oc1ccc(Cl)cc1 (stereo not given) | -5 | x | x | x | x
C=CCn1c(SCC(=O)c2ccc(O)c(O)c2)nnc1-c1ccccc1OC | 71* | -1 | -9 | 2 | 1
COc1cc(NS(=O)(=O)c2ccc(F)c(C#N)c2)c2ncccc2c1 | -4 | x | x | x | x
N#CC(C(=O)c1ccco1)c1ccccn1 (stereo not given) | -1 | 10 | 4 | -2 | 31
CCS(=O)(=O)NCC(c1cccnc1)N1CCN(c2ccccc2F)CC1 (stereo not given) | -2 | 6 | -12 | 3 | -5
Cc1ncsc1C(=O)NCc1ccc(N2CCCC2=O)cc1 | -3 | -5 | 13 | 2 | 5
COc1ccccc1C(=O)Oc1cc(N)n(S(=O)(=O)c2ccc(C)cc2)n1 | 2 | 18 | -4 | 12 | -5
CCOC(=O)c1sc2nc(NC(=O)c3cccs3)sc2c1C | 63* | -2 | 15 | 3 | -13
O=C(Cc1ccc(Cl)cc1)Nc1ccccc1CO | x | 1 | 2 | 0 | 7
CCN(CC)C(C)C(=O)N1c2ccccc2Sc2ccccc21 (stereo not given) | 3 | x | x | x | x
O=S(=O)(NCCOCC(F)(F)F)c1ccc2oc3ccccc3c2c1 | 0 | -5 | 0 | -3 | -10
SMILES | Hsp90 inh | CatB mix inh | CatL inh | CatB block | CatS block
COc1ccc(-c2onc(C)c2-c2ccccc2)c(O)c1 | 13 | 3 | -3 | 1 | 7
CCOc1ccc(NC2=NC(C(=O)NCc3ccccc3)CC(=O)N2)cc1 (stereo not given) | 4 | -4 | 55* | -6 | 8
CCOC(=O)c1ccc(N=Cc2nc(-c3ccccc3)oc2OC(C)=O)cc1 | -2 | 3 | 5 | 9 | 19
O=C(OC1CCc2ccccc2C1=O)c1ccccc1O (stereo not given) | 72* | 4 | -1 | 4 | 0
CCN(CC)CCCC(C)Nc1cc(O)cc2cccnc12 (stereo not given) | 138* | x | x | x | x
COc1ccc2nc(CC(C)(C)CC(=O)O)c[n+]([O-])c2c1 | 1 | 6 | -12 | 23* | -15

Bioassay records from PubChem BioAssay.
